Experimental findings from PubChem BioAssay are described below.

This assay is described as follows: liver-stage malaria parasite load reduction – cell-based, known kinase inhibitor set, luminescence, hepatoma host viability (AID 624392).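 Note: infected cells incubated roughly two days before readout.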 Particulars: Plasmodium liver stage in hepatoma cells, luciferase luminescence, concentration not given here; liver cell % of control: measured here: host liver cell viability; parasite % of control: stronger effect = lower value.

Values joined by “and” are separate entries in the source; they are usually repeats but may differ in a detail not shown here. Identical values can stand only once. Active and inactive are the calls of the source. The rule behind the calls is not given here.

With `CC(C)CC(CO)Nc1nc(Nc2cccc(Cl)c2)c2ncn(C(C)C)c2n1` (stereo not given), the liver cell % of control stood at 102% and the parasite % of control was 148% (inactive).
Turning to `C=CC(=O)Nc1cccc(Oc2ccnc3[nH]ccc23)c1`, the liver cell % of control came out at 102% and the parasite % of control was 56.9% (inactive).
In the case of `Cc1cn(-c2cc(NC(=O)c3ccc(C)c(NC(=O)c4cccc(-c5cn[nH]c(=O)c5)c4)c3)cc(C(F)(F)F)c2)cn1`, the liver cell % of control turned out to be 97.4% and the parasite % of control was 93.8% (inactive).
As to `CCN1CCN(Cc2ccc(NC(=O)c3ccc(C)c(NC(=O)c4csc(-c5ccncc5)n4)c3)cc2C(F)(F)F)CC1`, the liver cell % of control was 99.6% and the parasite % of control is 126% (inactive).
Turning to `COc1cc(N2CCC(O)CC2)ccc1Nc1nnc(Cl)c(Nc2ccccc2S(C)(=O)=O)n1`, the liver cell % of control is 86.2% and the parasite % of control is 80.5% (inactive).
On to `Nc1cccc(-c2c[nH]c3ncc(-c4cccnc4)cc23)c1`, for which the liver cell % of control is 94.3% and the parasite % of control was 42.1% (inactive).
Consider `CN(c1ccc(OC(F)(F)F)cc1)c1cc(-c2cccc(C(N)=O)c2)ncn1`, for which the liver cell % of control turned out to be 99.1% and the parasite % of control was 107% (inactive).
Turning to `CC(C)CC(CO)Nc1nc(N(C)c2cccc(Cl)c2)c2ncn(C(C)C)c2n1` (stereo not given), the liver cell % of control came to 102% and the parasite % of control is 114% (inactive).
In the case of `C=CC(=O)Nc1ccc(CN2C(=O)N(c3c(Cl)c(OC)cc(OC)c3Cl)Cc3cnc(NCCCCN(CC)CC)nc32)cc1`, the liver cell % of control came out at 96.7% and the parasite % of control was 227% (inactive).
For `C=CC(=O)Nc1ccc(Oc2nc(Nc3ccc(N4CCN(C)CC4)cc3OC)ncc2Cl)cc1`, in that order: 97.7% and 126% (inactive).
For the compound `CCN1CCN(Cc2ccc(C(=O)Nc3ccc(C)c(NCc4cnc(NC(=O)OC)cn4)c3)cc2C(F)(F)F)CC1`, the liver cell % of control worked out at 105% and the parasite % of control was 107% (inactive).
`NS(=O)(=O)c1ccc(-c2ccc(C=C3C(=O)c4ccccc4C3=O)o2)cc1`: the liver cell % of control is 102% and the parasite % of control was 96.4% (inactive).
Regarding `CC(C)n1cnc2c(Nc3cccc(F)c3)nc(NCCO)nc21`, the liver cell % of control came out at 95.1% and the parasite % of control is 135% (inactive).
Regarding `O=C(Nc1cccc(-c2csc(Nc3ccccc3)n2)c1)c1cc([N+](=O)[O-])cc(C(F)(F)F)c1`, the liver cell % of control was found to be 92.9% and the parasite % of control was 168% (inactive).
With `O=C(Nc1ccc(-c2csc(Nc3ccc(Cl)cc3)n2)cc1)c1ccccc1`, the liver cell % of control stood at 103% and the parasite % of control is 110% (inactive).
With `CCN1CCN(Cc2ccc(NC(=O)c3cc(NC(=O)N4CCNC4=O)cc(OC)c3)cc2C(F)(F)F)CC1`, the liver cell % of control came out at 96.3% and the parasite % of control is 12.4% (active).
Regarding `O=C(Nc1ccc(-c2csc(Nc3ccccc3)n2)cc1)c1ccccc1`, the liver cell % of control came out at 102% and the parasite % of control is 204% (inactive).
Turning to `CCN1CCN(Cc2ccc(NC(=O)c3cc(NC(=O)c4cncc(-c5cccs5)c4)cc(OC)c3)cc2C(F)(F)F)CC1`, the liver cell % of control worked out at 101% and the parasite % of control is 88.5% (inactive).
Regarding `O=C(Nc1cccc(-c2csc(Nc3ccc(Cl)cc3)n2)c1)c1cc([N+](=O)[O-])cc(C(F)(F)F)c1`, the liver cell % of control turned out to be 95.1% and the parasite % of control is 192% (inactive).
In the case of `Cc1ccc(C(=O)Nc2cccc(C(F)(F)F)c2)cc1NC(=O)c1csc(-c2ccncc2)n1`, the liver cell % of control was 91.8% and the parasite % of control is 76.3% (inactive).
Take `Cc1cc(C(=O)Nc2cc(Nc3ccc4c(C=Cc5ccccn5)n[nH]c4c3)ccc2F)n(C)n1`: the liver cell % of control is 75.4% and 84.5% and 95.8%; the parasite % of control was 17.4% (inactive) and 18.3% (inactive) and 40.1% (inactive).
As for `NS(=O)(=O)c1ccc(-c2ccc(C=C3NC(=S)NC3=O)o2)cc1`, the liver cell % of control turned out to be 98.7% and the parasite % of control was 100% (inactive).
Consider `CN(C)CCCNc1ccc(-c2cc(Nc3cccc(Cl)c3)ncn2)cn1`, for which the liver cell % of control came out at 94.9% and the parasite % of control was 108% (inactive).
As for `C=CC(=O)Nc1ccc(N(C)c2ccnc(Nc3ccc(N4CCN(C)CC4)cc3)n2)cc1`, the liver cell % of control worked out at 107% and the parasite % of control is 27.8% (inactive).
As to `Cc1ccc(C(=O)Nc2cccc(C(F)(F)F)c2)cc1NC(=O)c1cnnc2ccccc12`, the liver cell % of control was determined as 104% and the parasite % of control is 44.2% (inactive).
On to `Nc1cnc(CNc2ccccc2Cl)cn1`, for which the liver cell % of control amounted to 100% and the parasite % of control was 136% (inactive).
Regarding `CC(C)n1cnc2c(Nc3ccc(C(=O)O)cc3)nc(Cl)nc21`, the liver cell % of control amounted to 88.9% and the parasite % of control was 123% (inactive).
For `CCN1CCN(Cc2ccc(NC(=O)c3ccc(C)c(NC(=O)c4nccnc4N)c3)cc2C(F)(F)F)CC1`, the liver cell % of control was 93.8% and the parasite % of control was 155% (inactive).
Take `CCN1CCN(Cc2ccc(NC(=O)c3ccc(C)c(NC(=O)CC4NC(=O)C(Cc5ccccc5)NC4=O)c3)cc2C(F)(F)F)CC1` (stereo not given): the liver cell % of control came out at 105% and the parasite % of control is 114% (inactive).
As to `COc1ccc(CNc2nc(NCc3ccc(OC)cc3)c3ncn(C(C)C)c3n2)cc1`, the liver cell % of control was 107% and the parasite % of control was 168% (inactive).
With `CC(C)C(CO)Nc1nc(Nc2ccc(Cl)c(C(=O)O)c2)c2ncn(C(C)C)c2n1` (stereo not given), the liver cell % of control was 94.7% and the parasite % of control was 116% (inactive).
Take `O=C(Nc1ccc(-c2csc(Nc3ccc(Cl)cc3)n2)cc1)c1cccc(C(F)(F)F)c1`: the liver cell % of control stood at 104% and the parasite % of control was 88% (inactive).
Turning to `Cc1cn(-c2cc(C(=O)Nc3ccc(C)c(NC(=O)C(=O)c4c[nH]c5ccccc45)c3)cc(C(F)(F)F)c2)cn1`, the liver cell % of control stood at 95.9% and the parasite % of control was 102% (inactive).
On to `Cc1ccc(C(=O)Nc2cccc(C(F)(F)F)c2)cc1NC(=O)c1ccno1`, for which the liver cell % of control is 103% and the parasite % of control is 87.9% (inactive).
Consider `CC(=O)Nc1ccc(C(C)C(=O)Nc2ncc(C(C)C)s2)cc1` (stereo not given), for which the liver cell % of control was 53.4% and 52.2% and 52.5%; the parasite % of control is 136% (inactive) and 128% (inactive) and 133% (inactive).
Turning to `COc1cc(NC(=O)c2cncc(-c3ccc(C#N)cc3)c2)cc(C(=O)Nc2cccc(C(F)(F)F)c2)c1`, the liver cell % of control is 98.8% and the parasite % of control is 101% (inactive).
For the compound `NC1=NC(=O)C(=Cc2ccc(-c3ccc(Cl)cc3)o2)S1`, the liver cell % of control was 97.6% and the parasite % of control is 73.1% (inactive).
`CCN1CCN(Cc2ccc(NC(=O)c3ccc(C)c(NC(=O)c4cccc(-c5cn[nH]c(=O)c5)c4)c3)cc2C(F)(F)F)CC1`: the liver cell % of control is 103% and the parasite % of control was 55.8% (inactive).
The corresponding values for `COc1cc(NC(=O)c2nccnc2N)cc(C(=O)Nc2cccc(C(F)(F)F)c2)c1` are 97.3% and 84.9% (inactive).
Consider `O=C(Nc1cccc(-c2csc(Nc3cccc(C(F)(F)F)c3)n2)c1)c1ccccc1`, for which the liver cell % of control turned out to be 97.7% and the parasite % of control is 68.7% (inactive).
In the case of `COc1cc(NC(=O)c2csc(-c3ccncc3)n2)cc(C(=O)Nc2cccc(C(F)(F)F)c2)c1`, the liver cell % of control is 95.7% and the parasite % of control was 124% (inactive).
The corresponding values for `C=CC(=O)Nc1cccc(CN2C(=O)N(c3cc(OC)cc(OC)c3)Cc3cnc(NCCCCN(CC)CC)nc32)c1` are 102% and 70.3% (active).
Take `CC(C)C(CO)Nc1nc(Nc2ccc(C(=O)O)c(Cl)c2)c2ncn(C(C)C)c2n1` (stereo not given): the liver cell % of control was 52.3% and 72.3%; the parasite % of control was 13.7% (inactive) and 48.9% (inactive) and 114% (inactive).
As to `CC(C)C(CO)Nc1nc(Nc2cc(C(=O)O)cc(C(=O)O)c2)c2ncn(C(C)C)c2n1` (stereo not given), the liver cell % of control came out at 107% and the parasite % of control is 38% (inactive).
For the compound `CS(=O)(=O)Nc1ccc(-c2cc(C=C3SC(N)=NC3=O)c[nH]c2=O)cc1`, the liver cell % of control stood at 97.7% and the parasite % of control is 127% (inactive).
On to `CCN1CCN(Cc2ccc(NC(=O)c3cc(NC(=O)c4cc(-c5ccc(OC)cc5)n[nH]4)cc(OC)c3)cc2C(F)(F)F)CC1`, for which the liver cell % of control was 90.4% and the parasite % of control is 132% (inactive).
As to `COc1cc(C(=O)NC2CCN(C)CC2)ccc1Nc1ncc2c(n1)N(C1CCC(O)CC1)CCC(=O)N2C` (stereo not given), the liver cell % of control was found to be 103% and the parasite % of control was 180% (inactive).
Take `COc1cc(C(=O)NC2CCN(C)CC2)ccc1Nc1ncc2c(n1)N(Cc1ccccc1)CCC(=O)N2C`: the liver cell % of control was found to be 97.7% and the parasite % of control was 579% (inactive).
For `Cc1ccc([N+](=O)[O-])cc1S(=O)(=O)N(C)N=Cc1c[nH]c2ccc(Br)c[n+]12`, the liver cell % of control is 93% and the parasite % of control was 3.49% (active).
`CCN1CCN(Cc2ccc(NC(=O)c3ccc(C)c(NC(=O)C4=NN(c5ccccc5)C(=O)C4)c3)cc2C(F)(F)F)CC1`: the liver cell % of control is 101% and the parasite % of control was 72.3% (inactive).
On to `C=CC(=O)Nc1cccc(N2C(=O)N(c3c(Cl)c(OC)cc(OC)c3Cl)Cc3cnc(NCCCCN(CC)CC)nc32)c1`, for which the liver cell % of control worked out at 104% and the parasite % of control is 107% (inactive).
Consider `Cc1c[nH]c(C=C2C(=O)Nc3ccccc32)c1CCC(=O)O`, for which the liver cell % of control was 85.5% and 92.1% and 99.1%; the parasite % of control was 58.7% (inactive) and 47.8% (inactive) and 49.4% (inactive).
For `C=CC(=O)N1CCN(Cc2ccc(C(=O)Nc3ncc(Sc4cc(C(=O)N5CCN(C(C)=O)CC5)c(OC)cc4C)s3)cc2)CC1`, the liver cell % of control came out at 92.4% and the parasite % of control was 597% (inactive).
Turning to `CCN1CCN(Cc2ccc(NC(=O)c3cc(NC(=O)c4cc(C)on4)cc(OC)c3)cc2C(F)(F)F)CC1`, the liver cell % of control was 99.3% and the parasite % of control is 92.3% (inactive).
For `COc1cc(NC(=O)c2cnc(N)s2)cc(C(=O)Nc2cccc(C(F)(F)F)c2)c1`, the liver cell % of control was 98.2% and the parasite % of control is 79% (inactive).
